Measured values reported in PMC4336329 (PLoS ONE, 2015).
The campaign covered roughly 310,000 compounds. About 14,000 (4.5%) showed an effect of 50% or more. Effects have a minus sign here. The entries come from a sample that favours strong results as a whole.

The compounds below were run against human ether-à-go-go-related gene (hERG) potassium channel (human, UniProt Q12809) (assay: primary screen, population patch clamp on CHO cells stably expressing hERG; higher = less effect of the substance).
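Note: peak tail current of the secondary pulse compared with the same well before compound.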

Chain of human ether-à-go-go-related gene (hERG) potassium channel (Q12809 whole entry, looked up): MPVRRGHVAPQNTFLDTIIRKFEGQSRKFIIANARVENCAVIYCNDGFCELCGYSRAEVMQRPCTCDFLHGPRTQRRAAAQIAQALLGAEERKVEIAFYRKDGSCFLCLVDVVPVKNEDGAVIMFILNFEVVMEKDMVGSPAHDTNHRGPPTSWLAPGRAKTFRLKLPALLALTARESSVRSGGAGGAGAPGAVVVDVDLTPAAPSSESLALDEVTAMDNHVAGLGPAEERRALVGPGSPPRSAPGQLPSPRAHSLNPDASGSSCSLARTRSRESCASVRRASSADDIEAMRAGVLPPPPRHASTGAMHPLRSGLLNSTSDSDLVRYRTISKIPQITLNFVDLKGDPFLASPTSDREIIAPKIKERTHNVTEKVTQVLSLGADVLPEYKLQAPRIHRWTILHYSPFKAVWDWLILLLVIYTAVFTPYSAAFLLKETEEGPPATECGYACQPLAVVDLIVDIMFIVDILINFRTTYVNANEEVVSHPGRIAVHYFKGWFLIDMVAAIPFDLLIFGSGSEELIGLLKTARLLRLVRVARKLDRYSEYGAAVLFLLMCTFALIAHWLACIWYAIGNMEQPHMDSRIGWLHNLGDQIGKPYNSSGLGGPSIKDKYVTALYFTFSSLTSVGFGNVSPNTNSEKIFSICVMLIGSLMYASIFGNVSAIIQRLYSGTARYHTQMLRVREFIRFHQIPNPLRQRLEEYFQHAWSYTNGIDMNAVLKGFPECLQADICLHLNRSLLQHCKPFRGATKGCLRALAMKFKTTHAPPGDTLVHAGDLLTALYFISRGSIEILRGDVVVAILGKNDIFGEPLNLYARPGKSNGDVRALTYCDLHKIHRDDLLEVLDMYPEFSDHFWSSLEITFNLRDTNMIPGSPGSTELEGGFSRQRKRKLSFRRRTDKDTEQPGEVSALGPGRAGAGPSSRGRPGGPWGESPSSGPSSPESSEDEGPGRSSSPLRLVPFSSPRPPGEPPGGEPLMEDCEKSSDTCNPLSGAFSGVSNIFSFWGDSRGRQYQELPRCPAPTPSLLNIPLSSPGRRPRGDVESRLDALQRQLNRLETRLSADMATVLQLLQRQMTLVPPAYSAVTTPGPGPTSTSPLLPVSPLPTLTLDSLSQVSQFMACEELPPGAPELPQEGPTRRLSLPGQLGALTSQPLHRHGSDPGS

Structure (SMILES) | hERG current change (%, negative = inhibition) at 10uM [%]
C=CCOCCN(CCOCC=C)C1=NS(=O)(=O)c2ccccc21 | 12.5
Cc1ccc(NC(=O)CS(=O)CC(=O)N(C2CCCC2)C(C)C(=O)NC2CCCCC2)cc1 (stereo not drawn) | -22.5
OC1(c2cccs2)CN(c2ccc(Br)cc2)C2=[N+]1CCCS2.[Br-] (stereo not drawn) | -72.1
CCn1cc(C(=O)O)c(=O)c2cc(Br)ccc21 | -46.7
Cc1ccc(N2C(=O)N(CC(=O)Nc3cccc(Cl)c3)C(=O)C2C)cc1 (stereo not drawn) | -14.9
CCN(CC)C(=O)COc1ccc(/C(C)=N/NC(=O)c2ccccc2Br)cc1 | 8.89
O=c1[nH]c(SCc2cccc(Cl)c2)nc2[nH]ncc12 | 12.6
CC1CCN(c2nc3c(=O)[nH]c(N)nc3n2[C@@H]2O[C@H](CO)[C@@H](O)[C@H]2O)CC1 | 13.6
O=[N+]([O-])c1ccc(N2CCN(c3ccc(O)cc3)CC2)cn1 | -52.8
COc1ccc(/C=N/NC(=O)c2ccc(Cn3cc([N+](=O)[O-])cn3)o2)cc1O | 15.8
Clc1ccc(CSc2nnc3c(n2)[nH]c2ccccc23)cc1 | -1.62
CC(=O)Nc1sc(C)c(C)c1C(=O)OCC(=O)Nc1ccccc1 | 5.91
Cc1ccc(S(=O)(=O)N2CCN(C)CC2)c(C)c1N(C)S(=O)(=O)c1ccc(Cl)cc1 | -68.7
NC(=O)c1cc([N+](=O)[O-])ccc1NCc1ccc(N)cc1 | 10.5
O=C(CN1CCN(c2ccccn2)CC1)Nc1ccccc1F | 1.45
COc1ccc(-n2c(O)c(C=NCCCn3ccnc3)c(=O)[nH]c2=O)cc1 | 14.1
CC1CCN(CC(O)COC2CC(C)CC(C)(C)C2)CC1.Cl (stereo not drawn) | -54.5
CC1CCC(N2CCN(C(=O)COc3ccccc3)CC2)CC1.O=C(O)C(=O)O (stereo not drawn) | -31.4
COc1cc(C(=O)NCCCc2nc3ccccc3n2Cc2cc(C)ccc2C)cc(OC)c1OC | -33.6
Cc1ccc(C)c(OCc2cc(C(=O)N3CCOCC3)no2)c1 | -3.82
Cc1ccc(C2OC(=O)C=C2c2ccccc2)cc1 (stereo not drawn) | 3.71
Cc1cccc(N/N=C/c2ccc(C)s2)c1 | 19.7
CN(C)CCNc1nc(-c2ccccc2)nnc1C(F)(F)F | -3.83

Structure (SMILES) | hERG current change (%, negative = inhibition) at 10uM [%]
O=C(Cc1ccc(F)cc1)N1CCC(CC2CC(c3ccc(Cl)cc3)=NO2)(C(=O)NCC2CCCCC2)CC1 (stereo not drawn) | -72.3
CCN1CC(CN(C)Cc2cn(-c3ccc(C)cc3)nc2-c2cccc(C)c2)CC1=O (stereo not drawn) | -60.5
Cc1ccc(C)c(C(=O)CN2C(=O)NC3(CCC(C)CC3)C2=O)c1 (stereo not drawn) | -18.3
CC1(c2ccccc2)NC(=O)N(CC(=O)N2CCOCC2)C1=O (stereo not drawn) | 3.77
O=C(O)Cn1ccnc1 | 4.81
CCN(Cc1ccncc1)C(=O)c1cc(COc2c(F)cccc2F)on1 | -36
COc1ccc(C2/C=C\CN(CC3CC3)CC(=O)N2Cc2ccc(F)cc2)cc1 (stereo not drawn) | -21
c1ccc(CSc2ccc(-c3cccnc3)nn2)cc1 | -13.7
O=C(COc1ccc(S(=O)(=O)N2CCCC2)cc1)NCc1cccnc1 | -3.42
COc1ccc(-c2cc3nc(-c4ccccc4)cc(N4CCC(O)CC4)n3n2)cc1 | -7.45
O=C(NCCc1ccccc1)/C(=C\c1ccc([N+](=O)[O-])cc1)NC(=O)c1ccc(Br)cc1 | -37.8
CN(CCOc1ccc(Cl)cc1)C(=O)c1cc(S(=O)(=O)N2CCOCC2)ccc1N1CCCC1 | -63.7
COc1cccc(CN2CCN(Cc3cc(OC)c(OC)c(OC)c3)CC2)c1OC.O=C(O)C(=O)O | -8.03
COc1ccc(S(=O)(=O)N(CC(=O)NCc2cccnc2)c2ccc(C)cc2)cc1OC | -10
O=C(c1ccc(CS(=O)(=O)c2ccc(Br)cc2)o1)N1CCN(c2ccccn2)CC1 | -36
Cc1ccc[n+](CC(=O)Nc2ccc(C)c(C)c2)c1.[Cl-] | 10.4
Cc1cc(NC(=O)CSc2nnc(Cn3c(=O)sc4ccccc43)n2-c2ccccc2C)no1 | 2.54
O=C(c1cc(COc2ccc(F)cc2Cl)on1)N1CCC(OCc2cccnc2)CC1 | -75.8
CC(C)(C)n1nnnc1C(c1cccc(C#N)c1)N1CCN2CCCC2C1 (stereo not drawn) | 4.48
Cc1ccc(N2C(=O)CC(C)CC2=O)cc1 | 21.2
O=C(NCc1ccc(Cl)cc1)C1C2C=CC3(CN(Cc4cccnc4)C(=O)C13)O2 (stereo not drawn) | -7.1
Cl.NC(=O)c1ccc(OCCC(O)N2CC=C(c3ccc(F)cc3)CC2)cc1 (stereo not drawn) | -71.2
